Our source for the binding signal values is PMC13541613, “GHT-SELEX demonstrates unexpectedly high intrinsic sequence specificity and complex DNA binding of many human transcription factors”.

Test in all cases: HT-SELEX; 20 mM HEPES pH 7, 140 mM KCl, 5 mM NaCl, 1 mM K2HPO4, 2 mM MgSO4, 100 uM EGTA, ZnSO4, 0.1% Tween20; room temperature, 1 h; high values mean tight binding
What all share (settings): protein: ivt; tags: eGFP (N-terminal); dsDNA, one strand shown

The target in one experiment is ZNF721 full-length (Homo sapiens, UniProt Q8TF20-2 1-923). A digest of the protocol:
(§1)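 A tagged transcription factor, either full-length or its DNA-binding-domain fragment, was made in HEK293 lysate or cell-free extract, immobilised on beads and incubated with a randomized 40-base DNA library for 1 h at room temperature in HEPES/KCl low-stringency buffer containing Tween20. Washed beads were heat-eluted, and the bound DNA was PCR-amplified over successive cycles and Illumina-sequenced at ~3 million 60 bp reads per sample. The binding signal is the relative k-mer count in selected reads, where a higher value means tighter binding.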

For another experiment, the target named is ZNF721 DBD1 (Homo sapiens, UniProt Q8TF20-2 29-461). A digest of the protocol: as §1
The target of the next experiment is ZNF721 DBD2 (Homo sapiens, UniProt Q8TF20-2 395-923). A digest of the protocol: as §1
Chain of ZNF721 DBD2 (Q8TF20 383-911): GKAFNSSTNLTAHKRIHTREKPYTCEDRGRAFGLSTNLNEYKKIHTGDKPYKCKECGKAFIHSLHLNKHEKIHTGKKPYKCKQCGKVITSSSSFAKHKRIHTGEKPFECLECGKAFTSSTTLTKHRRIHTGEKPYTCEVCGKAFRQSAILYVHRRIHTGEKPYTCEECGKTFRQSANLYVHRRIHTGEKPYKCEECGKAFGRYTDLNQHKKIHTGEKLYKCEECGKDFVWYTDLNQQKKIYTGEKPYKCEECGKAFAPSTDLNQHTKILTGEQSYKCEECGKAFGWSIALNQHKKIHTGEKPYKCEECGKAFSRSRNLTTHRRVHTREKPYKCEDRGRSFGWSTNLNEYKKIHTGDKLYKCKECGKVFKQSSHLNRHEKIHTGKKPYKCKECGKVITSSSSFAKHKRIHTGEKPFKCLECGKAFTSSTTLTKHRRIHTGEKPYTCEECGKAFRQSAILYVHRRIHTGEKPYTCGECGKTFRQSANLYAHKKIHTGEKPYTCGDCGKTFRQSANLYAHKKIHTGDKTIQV

Chain of ZNF721 full-length (Q8TF20 other isoform, or with tags, fused parts or gaps): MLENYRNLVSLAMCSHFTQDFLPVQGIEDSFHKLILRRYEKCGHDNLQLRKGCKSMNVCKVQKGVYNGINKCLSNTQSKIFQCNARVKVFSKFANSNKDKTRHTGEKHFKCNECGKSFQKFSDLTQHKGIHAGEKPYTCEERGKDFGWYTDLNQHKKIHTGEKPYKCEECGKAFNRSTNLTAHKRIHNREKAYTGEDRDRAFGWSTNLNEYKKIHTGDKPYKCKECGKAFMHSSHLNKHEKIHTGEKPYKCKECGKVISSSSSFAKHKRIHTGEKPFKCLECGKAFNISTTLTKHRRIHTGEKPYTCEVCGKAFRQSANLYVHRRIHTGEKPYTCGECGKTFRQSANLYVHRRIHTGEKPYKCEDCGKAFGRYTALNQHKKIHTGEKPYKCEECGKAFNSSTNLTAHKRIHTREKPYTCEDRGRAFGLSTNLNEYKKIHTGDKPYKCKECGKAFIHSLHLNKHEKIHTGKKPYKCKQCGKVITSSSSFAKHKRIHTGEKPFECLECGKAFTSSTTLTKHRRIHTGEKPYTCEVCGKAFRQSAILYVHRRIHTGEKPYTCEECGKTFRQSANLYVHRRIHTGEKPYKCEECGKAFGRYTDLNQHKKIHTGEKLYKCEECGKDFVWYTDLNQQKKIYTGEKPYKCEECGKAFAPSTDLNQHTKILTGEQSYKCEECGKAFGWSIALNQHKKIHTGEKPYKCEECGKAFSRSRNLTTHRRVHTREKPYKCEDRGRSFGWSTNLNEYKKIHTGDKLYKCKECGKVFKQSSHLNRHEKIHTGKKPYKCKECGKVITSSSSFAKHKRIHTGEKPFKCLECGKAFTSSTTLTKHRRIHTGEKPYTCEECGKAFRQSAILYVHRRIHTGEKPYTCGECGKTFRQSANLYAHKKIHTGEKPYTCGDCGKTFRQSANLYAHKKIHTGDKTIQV
Chain of ZNF721 DBD1 (Q8TF20 17-449): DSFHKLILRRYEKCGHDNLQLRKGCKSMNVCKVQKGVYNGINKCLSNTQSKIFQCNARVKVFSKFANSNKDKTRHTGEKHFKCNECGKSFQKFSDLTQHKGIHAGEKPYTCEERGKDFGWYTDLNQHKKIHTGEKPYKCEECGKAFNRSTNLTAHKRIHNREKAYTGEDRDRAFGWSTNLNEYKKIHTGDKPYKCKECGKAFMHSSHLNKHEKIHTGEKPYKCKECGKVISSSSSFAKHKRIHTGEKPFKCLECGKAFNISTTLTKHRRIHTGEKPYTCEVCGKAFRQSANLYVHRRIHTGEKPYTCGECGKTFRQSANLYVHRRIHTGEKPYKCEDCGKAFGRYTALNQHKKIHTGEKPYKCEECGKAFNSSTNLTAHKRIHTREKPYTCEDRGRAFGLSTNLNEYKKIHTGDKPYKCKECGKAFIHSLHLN

In the case of GGGGGCGGGA, the binding signal in the experiment with ZNF721 full-length is 0.119 relative 10-mer count; with ZNF721 DBD1 it was 0.00537 relative 10-mer count; in the experiment with ZNF721 DBD2, 0.00144 relative 10-mer count.

In the case of TCCCACCCCA, the binding signal in the experiment with ZNF721 full-length was 0.147 relative 10-mer count; with ZNF721 DBD1, 0.00564 relative 10-mer count; with ZNF721 DBD2, 0.00372 relative 10-mer count.

Regarding ACCACCCCCC, the values for the binding signal with ZNF721 full-length, with ZNF721 DBD1 and in the experiment with ZNF721 DBD2 were 0.211 relative 10-mer count, 0.00771 relative 10-mer count and 0.00288 relative 10-mer count, respectively.

ACCCCCGCCC: the binding signal with ZNF721 full-length stood at 0.173 relative 10-mer count; in the experiment with ZNF721 DBD1, 0.00619 relative 10-mer count; in the experiment with ZNF721 DBD2, 0.00348 relative 10-mer count.

CCACCCCTAC: the values for the binding signal with ZNF721 full-length, with ZNF721 DBD1 and with ZNF721 DBD2 were 0.112 relative 10-mer count, 0.00449 relative 10-mer count and 0.0036 relative 10-mer count, respectively.

As to CCCCCCACAC, the binding signal stood at 0.17 relative 10-mer count with ZNF721 full-length, 0.00656 relative 10-mer count in the experiment with ZNF721 DBD1 and 0.00671 relative 10-mer count with ZNF721 DBD2.

As for CACCCCACCA, the binding signal in the experiment with ZNF721 full-length is 0.182 relative 10-mer count; in the experiment with ZNF721 DBD1 it was 0.00725 relative 10-mer count; in the experiment with ZNF721 DBD2, 0.00587 relative 10-mer count.

With ACCCCACCAC, the binding signal in the experiment with ZNF721 full-length was determined as 0.199 relative 10-mer count; with ZNF721 DBD1, 0.00738 relative 10-mer count; in the experiment with ZNF721 DBD2, 0.00407 relative 10-mer count.

In the case of AAAAGCTGCA, the binding signal with ZNF721 full-length is 0.114 relative 10-mer count; with ZNF721 DBD1 it was 0.0533 relative 10-mer count; with ZNF721 DBD2 it was 0.00312 relative 10-mer count.

Turning to CCCGCCCACC, the binding signal in the experiment with ZNF721 full-length worked out at 0.259 relative 10-mer count; with ZNF721 DBD1, 0.0105 relative 10-mer count; with ZNF721 DBD2 it was 0.0024 relative 10-mer count.

On to CCCTCCACCA, for which the binding signal with ZNF721 full-length stood at 0.109 relative 10-mer count; with ZNF721 DBD1, 0.00436 relative 10-mer count; with ZNF721 DBD2, 0.00659 relative 10-mer count.

Regarding CCCCCGCCAC, the binding signal in the experiment with ZNF721 full-length stood at 0.176 relative 10-mer count; in the experiment with ZNF721 DBD1 it was 0.00679 relative 10-mer count; with ZNF721 DBD2, 0.0036 relative 10-mer count.

For ATGTGTATGA, the binding signal was 0.12 relative 10-mer count with ZNF721 full-length, 0.124 relative 10-mer count with ZNF721 DBD1 and 0.0018 relative 10-mer count with ZNF721 DBD2.

Consider AAAGCTGCAC, for which the results for the binding signal with ZNF721 full-length, in the experiment with ZNF721 DBD1 and with ZNF721 DBD2 were 0.11 relative 10-mer count, 0.0548 relative 10-mer count and 0.0024 relative 10-mer count, respectively.

Consider CAGAAAAAAG, for which the binding signal with ZNF721 full-length came to 0.147 relative 10-mer count; in the experiment with ZNF721 DBD1, 0.0308 relative 10-mer count; in the experiment with ZNF721 DBD2, 0.0475 relative 10-mer count.

Take GGGTGGGGCA: the binding signal is 0.104 relative 10-mer count with ZNF721 full-length, 0.00344 relative 10-mer count with ZNF721 DBD1 and 0.00216 relative 10-mer count in the experiment with ZNF721 DBD2.

Turning to CCACCCGCCA, the binding signal with ZNF721 full-length was 0.108 relative 10-mer count; with ZNF721 DBD1 it was 0.00445 relative 10-mer count; with ZNF721 DBD2, 0.00491 relative 10-mer count.

In the case of GCCACCCCCC, the figures for the binding signal in the experiment with ZNF721 full-length, with ZNF721 DBD1 and in the experiment with ZNF721 DBD2 were 0.138 relative 10-mer count, 0.00546 relative 10-mer count and 0.00348 relative 10-mer count, respectively.

Consider CCCGCCCCTC, for which the binding signal stood at 0.127 relative 10-mer count with ZNF721 full-length, 0.00633 relative 10-mer count with ZNF721 DBD1 and 0.00144 relative 10-mer count with ZNF721 DBD2.

On to CCCCCGTCCC, for which the binding signal was found to be 0.173 relative 10-mer count with ZNF721 full-length, 0.00642 relative 10-mer count with ZNF721 DBD1 and 0.00252 relative 10-mer count with ZNF721 DBD2.

Regarding AAAAAGAGCA, the binding signal in the experiment with ZNF721 full-length was determined as 0.108 relative 10-mer count; with ZNF721 DBD1 it was 0.0078 relative 10-mer count; in the experiment with ZNF721 DBD2 it was 0.0193 relative 10-mer count.

CAGCCCACCC: the binding signal in the experiment with ZNF721 full-length was 0.151 relative 10-mer count; in the experiment with ZNF721 DBD1, 0.00431 relative 10-mer count; in the experiment with ZNF721 DBD2, 0.0841 relative 10-mer count.

Turning to AAAAAAAACA, the binding signal turned out to be 0.37 relative 10-mer count with ZNF721 full-length, 0.00592 relative 10-mer count in the experiment with ZNF721 DBD1 and 0.252 relative 10-mer count with ZNF721 DBD2.

Regarding CCCCCGCCCG, the figures for the binding signal with ZNF721 full-length, in the experiment with ZNF721 DBD1 and in the experiment with ZNF721 DBD2 were 0.109 relative 10-mer count, 0.00372 relative 10-mer count and 0.00192 relative 10-mer count, respectively.

As to CGCCCACCCC, the binding signal with ZNF721 full-length amounted to 0.23 relative 10-mer count; with ZNF721 DBD1, 0.00913 relative 10-mer count; in the experiment with ZNF721 DBD2 it was 0.00252 relative 10-mer count.

Consider CCCCCGCCTC, for which the binding signal with ZNF721 full-length came out at 0.119 relative 10-mer count; with ZNF721 DBD1 it was 0.00509 relative 10-mer count; with ZNF721 DBD2 it was 0.0036 relative 10-mer count.

For the sequence CCCCCCACCC, the binding signal is 0.415 relative 10-mer count with ZNF721 full-length, 0.0187 relative 10-mer count in the experiment with ZNF721 DBD1 and 0.0036 relative 10-mer count with ZNF721 DBD2.

On to CAACCCCCCC, for which the binding signal with ZNF721 full-length was 0.131 relative 10-mer count; with ZNF721 DBD1, 0.00431 relative 10-mer count; with ZNF721 DBD2, 0.00252 relative 10-mer count.

In the case of CCCACCCTCC, the figures for the binding signal in the experiment with ZNF721 full-length, with ZNF721 DBD1 and in the experiment with ZNF721 DBD2 were 0.252 relative 10-mer count, 0.0121 relative 10-mer count and 0.0115 relative 10-mer count, respectively.

In the case of CAGCGTCTCC, the binding signal in the experiment with ZNF721 full-length is 0.299 relative 10-mer count; with ZNF721 DBD1, 0.00174 relative 10-mer count; in the experiment with ZNF721 DBD2 it was 0.722 relative 10-mer count.

In the case of CCCCTTCCCC, the binding signal in the experiment with ZNF721 full-length came to 0.162 relative 10-mer count; in the experiment with ZNF721 DBD1, 0.00702 relative 10-mer count; with ZNF721 DBD2, 0.00192 relative 10-mer count.

In the case of CACCACCACC, the binding signal was 0.19 relative 10-mer count with ZNF721 full-length, 0.0072 relative 10-mer count with ZNF721 DBD1 and 0.0109 relative 10-mer count with ZNF721 DBD2.

For the sequence GCCCACCACC, the binding signal with ZNF721 full-length turned out to be 0.17 relative 10-mer count; in the experiment with ZNF721 DBD1, 0.00688 relative 10-mer count; in the experiment with ZNF721 DBD2, 0.00336 relative 10-mer count.

For CACCCGCCCC, the binding signal with ZNF721 full-length is 0.188 relative 10-mer count; with ZNF721 DBD1, 0.0066 relative 10-mer count; with ZNF721 DBD2, 0.00108 relative 10-mer count.

Consider ACCCACCCTC, for which the values for the binding signal with ZNF721 full-length, in the experiment with ZNF721 DBD1 and with ZNF721 DBD2 were 0.132 relative 10-mer count, 0.00541 relative 10-mer count and 0.00647 relative 10-mer count, respectively.

Turning to GCAAAAAAAA, the binding signal with ZNF721 full-length amounted to 0.118 relative 10-mer count; with ZNF721 DBD1, 0.0105 relative 10-mer count; with ZNF721 DBD2, 0.056 relative 10-mer count.

For the sequence AGCATATCCA, the binding signal was 0.107 relative 10-mer count with ZNF721 full-length, 0.0108 relative 10-mer count with ZNF721 DBD1 and 0.102 relative 10-mer count with ZNF721 DBD2.
